In all, about 53,000 compounds went through this assay and about 900 (1.7%) showed an effect of 50% or more. Many of the other results were omitted from the sample, so strong results are more common in it than they were.

For the test, the system named is Mycobacterium tuberculosis. Description: Cornell - Phenotypic assay to identify agents that inhibit growth of Mycobacterium tuberculosis. Set-up: scale not given: direction of the effect not stated beside the values. The format is functional. The following applies: 10 mM as filed; unlikely as a test dose.
For `Cc1occc1C(=O)N1CCCC(C2=Nc3ccccc3S(=O)(=O)N2)C1` (centres undefined), the “Percent Effect” value came to 60.62%.
For `COc1ccccc1NCC(=O)NCc1scnc1C`, the “Percent Effect” value was 3.418%.
On to `CSCCCN1CCN(c2ccc(Cl)cn2)CC1`, for which the “Percent Effect” value turned out to be 62.54%.
With `CC(=O)Nc1nc(C2CCN(C(C)C)CC2)cs1`, the “Percent Effect” value came out at -15.97%.
On to `Cc1ccc(NC(=O)N2CCN(Cc3ccccn3)CC2)cc1Cl`, for which the “Percent Effect” value amounted to -19.48%.
With `O=C(NCCOc1ccccc1)NCC(O)c1cccs1` (centres undefined), the “Percent Effect” value is listed as 1.907%.
On to `NC(=O)C1=NC2=NS(=O)(=O)c3ccccc3N2N1Cc1ccccc1Cl`, for which the “Percent Effect” value came out at 106.2%.
Turning to `CC(=O)NCCCNCc1c(C)nn(CC(C)C)c1N(C)C`, the “Percent Effect” value is reported as 2.619%.
Turning to `Cc1ccc(CN(CCCN(C)C)Cc2cnc(N(C)C)nc2)o1.O=C(O)CC(O)(CC(=O)O)C(=O)O`, the “Percent Effect” value was -2.664%.
For `CCNc1ncc(C(=O)NCc2cccc(OC(F)(F)F)c2)cn1`, the “Percent Effect” value was 27.01%.
As to `CCNC(=O)[C@H]1CN(Cc2ccccc2)C[C@@H]1C(=O)c1ccccc1`, the “Percent Effect” value worked out at 41.32%.
Regarding `CCCNC(=O)Cn1c(-n2nc(C)cc2C)nc(CCC)cc1=O`, the “Percent Effect” value is recorded as 16.57%.
The figure for `CCOc1cccc(CNc2cccc(C(=O)OC)c2)c1O` is 2.238%.
As for `Cc1nn(C)cc1CN1CCc2nc3sccc3c(=O)n2CC1`, the “Percent Effect” value is 50.52%.
As to `CC(NC(=O)c1cc(-c2cccc(Cl)c2)no1)C(=O)N(C)C` (centres undefined), the “Percent Effect” value is given as 9.545%.
With `COc1ccccc1C1CC(=O)Nc2c1c(=O)[nH]n2C1CCCC1` (centres undefined), the “Percent Effect” value is on record as 42.49%.
In the case of `N[C@H]1CC[C@@H](n2cc(C(=O)N[C@H]3CCCc4ccccc43)nn2)CC1`, the “Percent Effect” value was 52.81%.
In the case of `O=C(CSC1CCc2ccccc2NC1=O)NC1CC1` (centres undefined), the “Percent Effect” value is -0.1015%.
With `COCCC(=O)N1CCCC1c1nc(C)c2c(n1)N(C)C(=O)CC2` (centres undefined), the “Percent Effect” value is 9.481%.
For the molecule `Cc1n[nH]/c(=N\C(=O)c2c3c(nc4onc(C)c24)CCC3)s1`, the “Percent Effect” value came out at 20.11%.
The figure for `Cc1ccc(-c2noc(C3CCN3C(=O)c3ccc(=O)[nH]n3)n2)s1` (centres undefined) is 58.13%.
As for `COCCc1noc(CNC(C)(CO)C2CCCCC2)n1` (centres undefined), the “Percent Effect” value is given as 19.83%.
On to `COc1ccc(C(=O)N2CCOc3ccncc32)cc1`, for which the “Percent Effect” value is 9.514%.
In the case of `Cc1ccc(NC2CCN(C(=O)Cc3cccs3)CC2)nn1`, the “Percent Effect” value is -3.843%.
For `CCCN1CCN(Cc2cc(Cl)cc(Cl)c2)[C@H]2CS(=O)(=O)C[C@H]21`, the “Percent Effect” value was -17.23%.
In the case of `CNc1ncc(CN(C)C(=O)c2c[nH]nc2-c2cccc(F)c2)cn1`, the “Percent Effect” value is listed as 11.75%.
Consider `CN(C)C(=O)N1C[C@@H]2CC[C@H](C1)N(C(=O)c1c(Cl)cccc1Cl)C2`, for which the “Percent Effect” value is reported as 3.535%.
Take `CCCN1CCCn2nc(CNS(=O)(=O)c3cccc(F)c3)cc2C1`: the “Percent Effect” value was -34.67%.
With `CNc1nc2c(s1)C(c1ccccc1F)CC(=O)N2` (centres undefined), the “Percent Effect” value turned out to be -4.667%.
On to `Cc1nccn1-c1ccc(=O)n(CCNC(=O)Cc2ccccc2)n1`, for which the “Percent Effect” value is 4.846%.
The same measure for `CN1C[C@@H](C(=O)NCC(F)(F)F)[C@@]2(CCc3ccccc3C(=O)N2)C1`: 4.729%; for `CC(=O)c1ccn(CC(=O)Nc2nn(CC3CC3)c3ccccc23)n1`: 23.92%.
`O=C(O)C(F)(F)F.O=C([C@@H]1CCO[C@@H]2CCN(Cc3ccsc3)C[C@@H]21)N1CCCC1`: the “Percent Effect” value is reported as 13.31%.
For the molecule `COc1ccc(NC(=O)CNc2ccc(Br)cc2F)cc1`, the “Percent Effect” value worked out at 107.2%.
Consider `O=C1CN([C@@H]2CC[C@@H](NS(=O)(=O)c3ccc(F)cc3)[C@H]2O)CCN1`, for which the “Percent Effect” value was 42.43%.
As to `Cc1c(S(=O)(=O)NCC(C)C)cnn1C`, the “Percent Effect” value came to -2.001%.
On to `N[C@@H](Cc1ccccc1)c1nnc(S(=O)(=O)Cc2ccccc2)o1`, for which the “Percent Effect” value was determined as -19.29%.
With `Cc1cc(O)c(OCC(=O)/N=c2\[nH]c(C)c(C)s2)cn1`, the “Percent Effect” value was 27.09%.
In the case of `OCCN1CCN(CC(O)c2ccc(C(F)(F)F)cc2)CC1` (centres undefined), the “Percent Effect” value is on record as -26.61%.
Take `CN(C)CCN1C(=O)CCC12CCCN(C(=O)c1ccncc1F)C2.O=C(O)C(F)(F)F` (centres undefined): the “Percent Effect” value was determined as -23.79%.
The same measure for `O=C1CC(c2ccsc2)c2sc(C(=O)O)c(-c3ccc(F)cc3)c2N1` (centres undefined): 105.2%.
The same measure for `COCCCN1C(=O)CC(N2CCN(c3ccc(F)cc3)CC2)C1=O` (centres undefined): 4.554%; for `COc1cccc(CNCc2ccc(F)c(Cl)c2)c1O`: 2.035%.
The figure for `Cc1cnn(C2CN(Cc3nc(-c4ccsc4)no3)C2)c1` is 18.79%; for `CC(C)N1CC2(CCCN(c3ccccn3)C2)CCC1=O` (centres undefined) it is 8.106%; for `COCCC1(CNC(=O)Nc2ccc(-n3nccn3)cc2)CCC1` it is 32.79%.
Take `Cc1cc(N2CCC(Cc3ccccc3)CC2)nc(-c2ccncc2)n1`: the “Percent Effect” value turned out to be 82.9%.
Consider `COC(=O)COc1c(F)cc(Br)cc1C(C)=O`, for which the “Percent Effect” value worked out at -28.15%.
For the molecule `Cc1nccn1C1CCCN(C(=O)c2ccc3c(c2)nc(C)n3C)C1` (centres undefined), the “Percent Effect” value is -4.275%.

Source of the values: ChEMBL document CHEMBL3988442, “University of Dundee, Small-Polar-MMV Screening Library” (2021).
